The campaign covered roughly 5,500 compounds. About 2,000 (36%) were called active. About 18% were inconclusive and are not listed. No stated cut-off is given here; in the data, active means normalized growth mostly below about 0.91 (no sharp cut-off); inconclusive means no clear call, values can overlap the other calls; inactive means mostly above about 0.92. The list shows a part of the results.
Experiment: chemical genetic growth profiling, strain panel (AID 1159580);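 further: tested at 20 µM; growth read once vehicle control cultures reached saturation at 30 °C; 1 = growth at the plate median or of vehicle wells; lower values mean less growth of the strain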
Details: growth OD

Measured: normalized growth

C#CCCCCCCCCCCCC(=O)CC(O)COC(C)=O (centres undefined)
active: S. cerevisiae deletion strains, locus YJR075W, strain HOC1, hits give low values 0.771 | S. cerevisiae deletion strains, locus YKL190W, strain CNB1, hits give low values 0.82 | S. cerevisiae deletion strains, locus YKR001C, strain vps1, hits give low values 0.754 | S. cerevisiae deletion strains, locus YLR058C, strain SHM2, hits give low values 0.86 | S. cerevisiae deletion strains, locus YLR262C, strain YPT6 (second series), hits give low values 0.807 | S. cerevisiae deletion strains, locus YLR268W, strain sec22, hits give low values 0.784 | S. cerevisiae deletion strains, locus YLR320W, strain mms22, hits give low values 0.845 | S. cerevisiae deletion strains, locus YLR330W, strain CHS5, hits give low values 0.753 | S. cerevisiae deletion strains, locus YLR418C, strain cdc73, hits give low values 0.364 | S. cerevisiae deletion strains, locus YML032C, strain rad52, hits give low values 0.86 | S. cerevisiae deletion strains, locus YMR223W, strain ubp8, hits give low values 0.841 | S. cerevisiae deletion strains, locus YMR263W, strain SAP30, hits give low values 0.848 | S. cerevisiae deletion strains, locus YNL067W, strain RPL9B, hits give low values 0.742 | S. cerevisiae deletion strains, locus YNL071W, strain lat1, hits give low values 0.748 | S. cerevisiae deletion strains, locus YNL153C, strain GIM3, hits give low values 0.826 | S. cerevisiae deletion strains, locus YNL233W, strain BNI4, hits give low values 0.685 | S. cerevisiae deletion strains, locus YNL298W, strain CLA4, hits give low values 0.898 | S. cerevisiae deletion strains, locus YNL307C, strain MCK1, hits give low values 0.166 | S. cerevisiae deletion strains, locus YOL147C, strain pex11, hits give low values 0.71 | S. cerevisiae deletion strains, locus YOR061W, strain CKA2, hits give low values 0.514 | S. cerevisiae deletion strains, locus YOR144C, strain elg1, hits give low values 0.93 | S. cerevisiae deletion strains, locus YOR184W, strain ser1, hits give low values 0.62 | S. cerevisiae deletion strains, locus YPL055C, strain LGE1, hits give low values 0.612 | S. cerevisiae deletion strains, locus YPR163C, strain tif3, hits give low values 0.626 | S. cerevisiae deletion strains, strain wtn01, hits give low values 0.801 | S. cerevisiae strains, strain wild type, hits give low values 0.83
inactive: S. cerevisiae deletion strains, locus YJR043C, strain POL32, hits give low values 0.865 | S. cerevisiae deletion strains, locus YKL009W, strain mrt4, hits give low values 0.901 | S. cerevisiae deletion strains, locus YKL068W, hits give low values 0.977 | S. cerevisiae deletion strains, locus YKL085W, strain MDH1 (second series), hits give low values 0.958 | S. cerevisiae deletion strains, locus YKL085W, strain MDH1, hits give low values 0.958 | S. cerevisiae deletion strains, locus YKL160W, strain elf1, hits give low values 0.969 | S. cerevisiae deletion strains, locus YKR026C, strain gcn3, hits give low values 0.991 | S. cerevisiae deletion strains, locus YKR091W, strain srl3, hits give low values 0.988 | S. cerevisiae deletion strains, locus YLL001W, strain dnm1, hits give low values 1 | S. cerevisiae deletion strains, locus YLL026W, hits give low values 0.995 | S. cerevisiae deletion strains, locus YLL041C, strain sdh2, hits give low values 0.989 | S. cerevisiae deletion strains, locus YLR027C, strain aat2, hits give low values 0.994 | S. cerevisiae deletion strains, locus YLR039C, strain RIC1, hits give low values 0.688 | S. cerevisiae deletion strains, locus YLR102C, strain apc9, hits give low values 0.97 | S. cerevisiae deletion strains, locus YLR221C, strain rsa3, hits give low values 0.935 | S. cerevisiae deletion strains, locus YLR258W, strain gsy2, hits give low values 0.972 | S. cerevisiae deletion strains, locus YLR262C, strain YPT6, hits give low values 0.655 | S. cerevisiae deletion strains, locus YLR342W, strain FKS1 (second series), hits give low values 0.794 | S. cerevisiae deletion strains, locus YLR342W, strain FKS1, hits give low values 0.953 | S. cerevisiae deletion strains, locus YLR357W, strain rsc2, hits give low values 1.01 | S. cerevisiae deletion strains, locus YLR370C, strain arc18, hits give low values 0.978 | S. cerevisiae deletion strains, locus YLR371W, strain rom2, hits give low values 0.964 | S. cerevisiae deletion strains, locus YLR384C, strain iki3, hits give low values 0.996 | S. cerevisiae deletion strains, locus YML016C, strain PPZ1, hits give low values 0.994 | S. cerevisiae deletion strains, locus YML120C, strain ndi1, hits give low values 0.986 | S. cerevisiae deletion strains, locus YML124C, strain tub3, hits give low values 0.974 | S. cerevisiae deletion strains, locus YMR058W, strain fet3, hits give low values 0.97 | S. cerevisiae deletion strains, locus YMR078C, strain ctf18, hits give low values 0.961 | S. cerevisiae deletion strains, locus YMR125W, strain sto1, hits give low values 0.979 | S. cerevisiae deletion strains, locus YMR129W, hits give low values 0.999 | S. cerevisiae deletion strains, locus YMR205C, strain PFK2, hits give low values 0.893 | S. cerevisiae deletion strains, locus YMR231W, strain pep5, hits give low values 0.957 | S. cerevisiae deletion strains, locus YMR307W, strain GAS1, hits give low values 0.99 | S. cerevisiae deletion strains, locus YNL128W, strain TEP1, hits give low values 0.872 | S. cerevisiae deletion strains, locus YNL209W, strain ssb2, hits give low values 0.981 | S. cerevisiae deletion strains, locus YNL248C, strain rpa49, hits give low values 0.973 | S. cerevisiae deletion strains, locus YNL250W, strain rad50, hits give low values 0.989 | S. cerevisiae deletion strains, locus YNL271C, strain bni1, hits give low values 0.965 | S. cerevisiae deletion strains, locus YNL322C, strain KRE1 (second series), hits give low values 0.985 | S. cerevisiae deletion strains, locus YNL322C, strain KRE1, hits give low values 0.971 | S. cerevisiae deletion strains, locus YNR049C, strain mso1, hits give low values 0.982 | S. cerevisiae deletion strains, locus YNR052C, strain pop2, hits give low values 0.931 | S. cerevisiae deletion strains, locus YOL006C, strain TOP1, hits give low values 0.637 | S. cerevisiae deletion strains, locus YOL012C, strain htz1 0.999 | S. cerevisiae deletion strains, locus YOR001W, strain rrp6, hits give low values 0.966 | S. cerevisiae deletion strains, locus YOR069W, strain VPS5, hits give low values 0.978 | S. cerevisiae deletion strains, locus YOR070C, strain gyp1, hits give low values 0.964 | S. cerevisiae deletion strains, locus YOR080W, strain dia2, hits give low values 0.977 | S. cerevisiae deletion strains, locus YOR083W, strain WHI5, hits give low values 0.967 | S. cerevisiae deletion strains, locus YOR106W, strain vam3, hits give low values 0.889 | S. cerevisiae deletion strains, locus YOR136W, strain idh2, hits give low values 0.929 | S. cerevisiae deletion strains, locus YOR265W, strain rbl2, hits give low values 0.982 | S. cerevisiae deletion strains, locus YOR270C, strain vph1, hits give low values 0.932 | S. cerevisiae deletion strains, locus YOR290C, strain snf2, hits give low values 0.903 | S. cerevisiae deletion strains, locus YOR316C, strain cot1, hits give low values 0.962 | S. cerevisiae deletion strains, locus YPL051W, strain arl3, hits give low values 0.926 | S. cerevisiae deletion strains, locus YPL078C, strain atp4, hits give low values 0.976 | S. cerevisiae deletion strains, locus YPL106C, strain sse1, hits give low values 1.01 | S. cerevisiae deletion strains, locus YPL240C, strain hsp82, hits give low values 0.977 | S. cerevisiae deletion strains, locus YPL241C, strain CIN2, hits give low values 0.96 | S. cerevisiae deletion strains, locus YPR119W, strain clb2, hits give low values 0.98 | S. cerevisiae deletion strains, locus YPR141C, strain kar3, hits give low values 0.959 | S. cerevisiae deletion strains, locus YPR167C, strain met16, hits give low values 0.947

Source: PubChem BioAssay AID1159580 (chemical genetic matrix, 2015)
